This is one part of a sample in which hits are shown more often than they occur.
Pf Dd2 inh: Plasmodium falciparum Dd2 growth inhibition. P. falciparum Dd2 growth, SYBR Green, 72 h. 120,000 tested, 4.3% active. Potency, µM (doses to about 28.9 µM), hits mostly inhibitors; active means well fitted inhibition curve with a large enough effect; further: nearly all actives have a fitted effect of over 65% in size
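Infected erythrocytes (Dd2, 0.3% parasitemia, 2.5% hematocrit final) are added to compound in RPMI-1640/Albumax II medium, grown 72 h at 37C in low oxygen, then lysed with saponin/Triton-X containing SYBR Green and read by fluorescence.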
Large screens that a line does not name were inactive.

COc1cccc(CN2CCC3(COc4ccccc4C(=O)N3)C2)c1 (configuration not stated)	none
Cc1ccc(C(=O)N2CCCN(c3cc(-c4ccc(Cl)cc4)[nH]n3)CC2)cn1	Pf Dd2 inh 6.31µM
O=C(NCc1cccnc1)C1CC(=O)N(c2n[nH]c3ccccc23)C1 (configuration not stated)	none
Cn1cccc1CN1CCC2(CC1)C(=O)NCN2Cc1ccc(Cl)cc1	none
CCOc1ccc(C(=O)N2CC(=O)Nc3ccc(F)cc3C2c2ccc(F)cc2)cc1 (configuration not stated)	none
O=C(NCCC1CCN(C(=O)Nc2ccc(F)cc2F)CC1)C1CCCC1	none
O=C1NC2(CCN(C(=O)c3ccc4c(c3)OCO4)C2)Oc2ccccc21 (configuration not stated)	none
CC(=O)N1CC(=O)Nc2ccc(F)cc2C1c1ccccc1 (configuration not stated)	none
O=C(c1ccccc1F)N1CCC2(CC1)COc1ccccc1NC2=O	none
O=C(c1ccnnc1)N1CC(F)(F)C[C@H]1c1nc(-c2ccccc2)no1	none
CN1Cc2cccn2CC1CNC(=O)Cc1cccc(F)c1 (configuration not stated)	none
CN1C(=O)C2(CCN(C(=O)Nc3ccccc3F)C2)c2ccccc21 (configuration not stated)	none
Fc1ccccc1CN1CCNc2cc(Nc3ccccc3)ncc2C1	none
COc1cccc(CC2(CO)CCCN(c3ccc(-c4nccn4C)nn3)C2)c1 (configuration not stated)	Pf Dd2 inh 8.9µM
CCCC(=O)N1Cc2ccccc2CC2(CCCN(CCC)C2)C1 (configuration not stated)	Pf Dd2 inh 8.9µM
CN(C)c1cccc(C(=O)N2CCNc3cnc(Nc4cccc(C(F)(F)F)c4)nc3C2)c1	Pf Dd2 inh 7.9µM
CCC(C)Nc1sc(S(=O)(=O)CC)nc1S(=O)(=O)c1ccc(C)cc1 (configuration not stated)	Pf Dd2 inh 12.6µM
COCCN1C(=O)c2ccccc2C(C(=O)Nc2nnc(C3CC3)s2)C12CCCCC2 (configuration not stated)	Pf Dd2 inh 7.9µM
O=C(Cc1ccccc1F)Nc1ccc2c(N3CCCCC3)ncnc2c1	Pf Dd2 inh 12.6µM
O=C(CCCn1ccnc1)N1CCC2(CCC(=O)N(Cc3ccncc3)C2)CC1	none
CN(C)c1ccc(-c2nnnn2[C@H]2CO[C@H]3[C@@H]2OC[C@H]3OCc2ccccc2)cc1	none
CC(C)C1CN(c2ccc(C#N)cn2)CCC(=O)N1Cc1ccc(F)cc1 (configuration not stated)	none
O=C(Cc1c[nH]c2ncc(-c3cccc(Cl)c3)cc12)NCc1cccnc1	Pf Dd2 inh 4.5µM
O=C1NCN(Cc2ccc(Cl)cc2)C12CCN(Cc1ccncc1)CC2	none
COCCN1C(=O)c2ccccc2C(C(=O)Nc2ccccc2O)C12CCCC2 (configuration not stated)	none
O=C1CC(c2noc(-c3ccc(C(F)(F)F)cc3)n2)CN1C1CCCCC1 (configuration not stated)	none
COCCN1C(=O)c2ccccc2C(C(=O)Nc2nnc(COC)s2)C12CCCCC2 (configuration not stated)	none
NC(=O)C1(C(=O)N2CCC(n3nccc3NC(=O)c3ccccc3)CC2)CC1	none
Cn1cnc(S(=O)(=O)NCC2Cn3cccc3CN2Cc2ccccc2)c1 (configuration not stated)	none
O=C1NC2(CCCN(Cc3cccnc3)C2)COc2ccccc21 (configuration not stated)	none
COc1ccc([C@@H]2CN(C(=O)c3sccc3C)[C@@H]3C4CCN(CC4)[C@@H]32)cc1	Pf Dd2 inh 10µM
Cc1cnc(CCNC(=O)C2CCCC2)n1Cc1ccc(F)cc1	none
COC[C@@H]1CN(S(=O)(=O)c2cccc(OC)c2)C[C@H]1C(N)=O	none
CCCOc1nccnc1NC1CCN(C(=O)NCc2ccco2)CC1	none
COCc1nc(C2CCN(C(=O)C3CCOCC3)C2)no1 (configuration not stated)	none
CC(=O)NCCCC(=O)N1Cc2ccccc2OC2(CCN([S+](C)(=O)[O-])CC2)C1	none
CC(C)(C)n1nnnc1C1CC2(CCOCC2)C(=O)N1Cc1ccccc1F (configuration not stated)	none
O=C(c1ccc(CN2C(=O)NC3(CCS(=O)(=O)CC3)C2=O)cc1)N1CCCCC1	none
O=C(c1ccncc1)N1CCC(c2nnc3n2CCNC3)CC1	none
CCN1C(=O)C2(CCN(S(=O)(=O)c3ccc4c(c3)CCC4)CC2)c2ccccc21	none
Fc1ccc(/C=C/CN2CCC(n3cc(C4CCCC4)nn3)CC2)cc1	none
O=C1CCN(C(=O)Nc2ccccc2)CCCC(c2nc(-c3cnccn3)no2)CCN1 (configuration not stated)	none
CCN1C(=O)C2(CCN(S(=O)(=O)Cc3ccc(Cl)cc3)CC2)c2ccccc21	none
O=C1CCN(S(=O)(=O)c2ccccc2)CCCN(C2CCOCC2)CCN1	none
CCC(C)NC(=O)c1ccc(-c2cccc(C#N)c2)o1 (configuration not stated)	none
CCCS(=O)(=O)c1nc(S(=O)(=O)c2ccc(C)cc2)c(NCC(C)C)s1	Pf Dd2 inh 8.91µM
O=C1NC2(CCN(Cc3ccc(F)cc3)C2)Oc2ccccc21 (configuration not stated)	Pf Dd2 inh 11.2µM
COC(=O)c1cc2n(n1)CCCN(C(=O)c1ccc(OC)nc1OC)C2	none
COC[C@H]1CCCN1C(=O)C[C@@H]1O[C@H](CNS(=O)(=O)c2ccc(Cl)cc2)[C@@H](O)[C@H]1O	none
CCCCNc1sc(S(=O)(=O)CC)nc1S(=O)(=O)c1ccc(C)cc1	Pf Dd2 inh 11.2µM
COc1ccc(-c2ccc3c(c2)C(=O)N2CCN(C(=O)COCC(=O)O)C[C@@H]2C(=O)N3)c(OC)c1	none
O=C(Cc1c(F)cccc1Cl)Nc1ccc2ncnc(N3CCCC3)c2c1	none
Cn1nc2n(c1=O)CCN(C(=O)CCCc1nc3ccccc3s1)CC2	none
Cc1nc(N2CCCC(Cn3ccnc3)C2)c2sccc2n1 (configuration not stated)	none
CCCS(=O)(=O)N1CCC(c2noc(-c3ccncc3)n2)C1 (configuration not stated)	none
NCCC1CCN(C(=O)Nc2ccccc2F)CC1	none
CN(C(=O)Cn1cccc1-c1nc(-c2ccccc2)no1)c1ccc(F)cc1	none
O=C(Nc1ccccc1)N1C[C@@H]2C[C@H](C1)c1ccc(-c3cccc(C(F)(F)F)c3)c(=O)n1C2	none
COC1CN(c2ccc(C)cc2)C12CCN(C(=O)C(C)C)CC2 (configuration not stated)	none
CN1Cc2cccn2CC1CNC(=O)Cc1ccccc1 (configuration not stated)	none
O=C(c1cnc2c(c1)N(C(=O)CCc1ccccc1)CCC2)N1CCC(c2ccccc2)CC1	none
C[C@@H](NC(=O)C1CCCC1)c1c(-c2ccc(Cl)cc2)noc1C(=O)O	none
CN1CCC(N2CCN(C(=O)CCc3ccnc(N4CCOCC4)c3)CC2)CC1	none
CCN(CC)C(=O)[C@@H]1CCC[C@@H](NCc2nccn2C)CN(C)C(=O)C1	none
COc1ccc(CN2CCC3(CC2)C(=O)NCN3Cc2ccc(Cl)cc2)cc1	Pf Dd2 inh 3.16µM
